One may read the AC50 as the concentration giving half of the maximal activity seen.

Screen size: about 16,000 compounds; about 5,700 (36%) were called active. About 24% were inconclusive and are not listed. Calls follow the shape of the dose curve; as a rule, active = well fitted curve in the direction sought with a large enough effect; inconclusive = small, poorly fitted or top-dose-only effect, or effect the other way; inactive = no such curve, though single readings can be large or run the other way. Some of the results follow.
% is scaled to controls: 0 for no effect and ±100 for the full control effect.

The target of this assay is Cytochrome P450 1A2 (Homo sapiens) (UniProt P05177). Description: Cytochrome panel assay with activity outcomes. Conditions: recombinant CYP, pro-luciferin dealkylation, luminescence, p450-cyp1a2; series mostly up to 57.1 µM; activity, negative = inhibition: at the top concentration.
Chain of Cytochrome P450 1A2 (Homo sapiens) (P05177 whole entry, looked up): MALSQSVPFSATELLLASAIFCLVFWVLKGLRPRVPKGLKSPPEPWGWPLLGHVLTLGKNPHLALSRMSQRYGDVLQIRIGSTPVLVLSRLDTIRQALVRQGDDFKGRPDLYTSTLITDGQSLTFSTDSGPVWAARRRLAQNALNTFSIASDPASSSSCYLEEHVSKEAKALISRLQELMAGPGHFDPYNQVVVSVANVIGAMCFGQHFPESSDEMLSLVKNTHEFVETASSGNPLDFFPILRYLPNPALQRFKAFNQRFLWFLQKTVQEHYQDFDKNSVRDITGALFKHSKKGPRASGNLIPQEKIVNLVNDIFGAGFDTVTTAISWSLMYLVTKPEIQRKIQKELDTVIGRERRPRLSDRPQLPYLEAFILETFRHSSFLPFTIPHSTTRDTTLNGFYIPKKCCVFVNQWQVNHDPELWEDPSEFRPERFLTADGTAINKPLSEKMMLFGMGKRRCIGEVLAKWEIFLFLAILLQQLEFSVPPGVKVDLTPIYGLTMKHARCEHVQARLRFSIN
With `CC(=O)NBr`, the “activity, negative = inhibition” value is -8.01% (inactive).

In the case of `CCCCCC[C@H]1C(=O)O[C@H](C)[C@H](NC(=O)c2cccc(NC=O)c2O)C(=O)O[C@@H](C)[C@H]1OC(=O)CC(C)C`, the “activity, negative = inhibition” value was -17.2% [at 25.6 µM] (inactive).

On to `CC(NCc1ccc(Cl)cc1)C(O)c1ccccc1` (stereo not drawn), for which the AC50 was 14.1 µM (active).

As to `Oc1ccc2[nH]cc(CCCCN3CC=C(c4ccccc4)CC3)c2c1`, the AC50 was 31.6 µM (active).

Take `NC(=O)c1cc(N2CC2)c([N+](=O)[O-])cc1[N+](=O)[O-]`: the “activity, negative = inhibition” value was -19.6% (inactive). Turning to `CC1(C)N=C(N)N=C(N)N1c1cccc(C(=O)Nc2ccc(S(=O)(=O)F)cc2)c1`, the activity, negative = inhibition is -15.8% [at 11.4 µM] (inactive). On the same count and under the same terms, the same measure for `O=C(O)CP(=O)(O)c1ccc(Cl)cc1`: -12.7% (inactive).

Consider `COc1ccc2[nH]cc(C3=CCNCC3)c2c1`, for which the half-maximal activity concentration (AC50) was 0.251 µM (active). `O=C(Nc1ccc(Cl)cc1C(=O)c1ccccc1)c1ccco1`: the concentration at half-maximal activity (AC50) is 2.51 µM (active). Regarding `CC(N)Cc1ccccc1Sc1ccc(O)cc1` (stereo not drawn), the “activity, negative = inhibition” value is -12.6% (inactive). Take `NC[C@@H](Cc1ccccc1)P(=O)(O)O`: the activity, negative = inhibition is -9.3% [at 11.4 µM] (inactive). Still for that read-out and setting: the same measure for `COc1ccn(C)c(=O)c1C#N`: -9.26% [at 25.6 µM] (inactive); for `CNC(C)Cc1ccccc1Sc1ccc(O)cc1` (stereo not drawn): -2.13% (inactive); for `Cc1cccc(NC(=S)NC2CC3CCCC(C2)N3Cc2cccs2)c1` (stereo not drawn): -15.8% (inactive). In the case of `N[C@@H](Cc1ccccc1)P(=O)(O)O`, the “activity, negative = inhibition” value was -13.6% [at 11.4 µM] (inactive). On to `CC[C@@H]1[C@@H]2C[C@H]3[C@H]4N(C)c5ccccc5[C@@]45C[C@@H]([C@@H]2[C@@H]5O)N3[C@H]1O`, for which the activity, negative = inhibition was -7.35% [at 25.6 µM] (inactive).

For `O=C(c1cc(=O)[nH]c2ccc(Br)cc12)N1CCC2(CC1)OCCO2`, the “activity, negative = inhibition” value is 7.44% (inactive). Still for that read-out and setting: the same measure for `C[C@H](c1ccccc1)N1CCN([C@@H](C)c2ccccc2)CC1`: -16% [at 2.29 µM] (inactive). Consider `CCCN(CCC)[C@@H]1CCc2ccc(O)cc2C1`, for which the AC50 result was “inactive”. Turning to `c1ccc(CCN2CCOCC2)nc1`, the “activity, negative = inhibition” value is -3% [at 2.29 µM] (inactive).

`CCOC(=O)c1[nH]c(C)c(C(=O)N2CCC3(CC2)OCCO3)c1C`: the “activity, negative = inhibition” value is -26.6% (inactive). Same read-out and setting: the same measure for `Clc1ccc([C@@H]2C[C@H]3CC[C@@H]2N3)cn1`: -20.5% (inactive); for `CN[C@H](Cc1ccccc1)c1cccc(OC)c1O`: -11.6% [at 11.4 µM] (inactive); for `[N-]=[N+]=CC(=O)CC[C@H](N)C(=O)O`: -10.9% [at 11.4 µM] (inactive). In the case of `O=C(c1cc2cc3ccc(Cl)cc3nc2o1)N1CCC2(CC1)OCCO2`, the concentration at half-maximal activity (AC50) was 6.31 µM (active). In the case of `CC(C)[C@]1(O)[C@@H](OC(=O)c2ccc[nH]2)[C@]2(O)[C@@]3(C)C[C@@]4(O)O[C@@]5([C@H](O)[C@@H](C)CC[C@]35O)[C@]2(O)[C@]41C`, the activity, negative = inhibition was -17.2% [at 2.29 µM] (inactive). As for `CCN1CCN(Cc2cc(OC)c(OC)cc2[N+](=O)[O-])CC1`, the “activity, negative = inhibition” value is -23.6% (inactive). Take `O=C(C[n+]1ccc2ccccc2c1)c1ccc2ccc3ccccc3c2c1`: the AC50 was 2.51 µM (active).
